A350 fluor: qHTS Assay for Spectroscopic Profiling in A350 Spectral Region; Compound autofluorescence, 340/450 nm, Alexa 350 dye-equivalents; hits give high values; max dye-equivalent concentration, M; 11% of 59,000 active; AID 590, 2007; in the data active = max dye-equivalent concentration above about 10 nM; inconclusive = mostly about 1.1 nM to 9.6 nM
HADH2 inh: qHTS Assay for Inhibitors of HADH2 (Hydroxyacyl-Coenzyme A Dehydrogenase, Type II) | 3-hydroxyacyl-CoA dehydrogenase type-2 (Homo sapiens), Q99714 | recombinant HADH2, NADH fluorescence, beta-hydroxybutyryl-CoA | 3.4% of 73,000 active | Potency, µM (titrated, usually from 57.1 µM), hits mostly inhibitors; note: nearly all actives have a fitted effect of over 60% in size
Target sequence (Q99714 whole entry, looked up, one chain of several): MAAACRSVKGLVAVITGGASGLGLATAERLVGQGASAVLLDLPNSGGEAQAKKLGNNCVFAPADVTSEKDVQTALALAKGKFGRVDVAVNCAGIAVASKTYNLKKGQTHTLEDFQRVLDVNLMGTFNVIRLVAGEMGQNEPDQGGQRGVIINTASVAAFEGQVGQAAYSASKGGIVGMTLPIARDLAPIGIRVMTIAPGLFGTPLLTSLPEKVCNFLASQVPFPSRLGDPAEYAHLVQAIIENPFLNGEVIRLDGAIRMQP
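NADH fluorescence (ex 360/em 450 nm) read every 30 s for 4 min; activity taken as last-minus-first time point difference. Enzyme 20 nM, NAD+ 1 mM, beta-hydroxybutyryl-CoA 90 uM, pH 9.0 Tris buffer.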
4-MU autofl: qHTS Assay for Spectroscopic Profiling in 4-MU Spectral Region. compound autofluorescence, 340/450 nm, 4-MU equivalents; hits give high values. max dye-equivalent concentration, M. 11% of 59,000 active; in the data active = max dye-equivalent concentration above about 10 nM; inconclusive = mostly about 1.1 nM to 9.6 nM
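Compounds in 100 mM Tris, pH 8.0, incubated 15 min at room temperature, then fluorescence read at 340 nm excitation/450 nm emission. Signal converted to 4-MU dye-equivalent concentration using an on-plate six-point 4-MU standard curve.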
CRE-bla Fsk: Cell signaling CRE-BLA (Fsk stim). Potency, µM (top dose mostly 38.2 µM), actives largely listed as activators. 2.5% of 71,000 active. CHO CRE-bla reporter (cAMP response element driving beta-lactamase), forskolin EC10, beta-lactamase ratio. AID 662, 2007; active = well fitted activation curve with a large enough effect in the signal ratio, with a control signal flat, not every such curve was filed as active; inconclusive = small, poorly fitted or top-dose-only effect, or effect the other way, or a change in a side signal; the % refers to the signal ratio
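Forskolin analogue NKH 477 at EC10 stimulated CRE-driven beta-lactamase in CHO cells alongside compound dilution series. Beta-lactamase was measured with CCF4, excitation 405 nm, emission ratio 460/530 nm.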
HSD17B inhib: qHTS Assay for Inhibitors of HSD17B4, hydroxysteroid (17-beta) dehydrogenase 4 | Potency, µM (doses to about 57.1 µM), most hits filed as inhibitors | 3-hydroxyacyl-CoA dehydrogenase type-2 (Homo sapiens), Q99714 | recombinant HSD17B10, NADH fluorescence kinetic | 7.6% of 75,000 active;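 note: the protocol describes HADH2 (HSD17B10) and not the HSD17B4 of the title; nearly all actives have a fitted effect of over 70% in size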
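Activity followed as NADH fluorescence increase (ex 360, em 450 nm) every 30 seconds for 4 min, using final 90 uM beta-hydroxybutyryl CoA and 1 mM NAD+. Recombinant His-tagged enzyme, 20 nM, pH 9.0 Tris buffer, 15 min compound preincubation.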
AID923: qHTS Assay for Allosteric/Competitive Inhibitors of Caspase-1: Spectroscopic Profiling in AFC Spectral Region; compound fluorescence, AFC spectral region (405/520 nm); Potency, µM (series often up to 57.5 µM), usual class: activators; 1.1% of 75,000 active; AID 923, 2007
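Baseline compound fluorescence (AFC region, 405 nm ex/520 nm em) taken from the intercept of kinetic reads with 50 nM caspase-1 and 5 uM Ac-WEHD-AFC; normalized to an on-plate AFC standard curve; compounds titrated up to 57 uM.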
Hits are given with their value; n = inactive; u = inconclusive; x = no result shown; [ ] = remark or other dose. In the library only some 14% were active in any assay of this set; here they are far more common. Unless noted, calls come from the whole dose curve; as a rule, active = well fitted curve in the direction sought with a large enough effect; inconclusive = small, poorly fitted or top-dose-only effect, or another doubt; inactive = no such curve, though single readings can be large; an effect the other way counts as inactive or inconclusive.

SMILES | A350 fluor | HADH2 inh | 4-MU autofl | CRE-bla Fsk | HSD17B inhib | AID923
CC1(c2cccs2)CC(c2cccs2)=C(C#N)C(=O)N1 (stereo not drawn) | 6e-08M | n | 8.5e-08M | u | 40µM | n
CCOC(=O)N1CCC(NC(=O)c2cnn3cccnc23)CC1 | 3.1e-08M | u | 2.7e-08M | n | u | n
COc1cc(OC)c(C2C3=C(CCCC3=O)Nc3nc4ccccc4n32)cc1OC (stereo not drawn) | u | n | u | u | n | n
COC(=O)[C@@]1(Cc2ccc(F)cc2)[C@H]2c3cc(C(=O)N(C)C)n(CCF)c3C[C@H]2CN1C(=O)c1ccccc1 | x | n | x | n | n | n
COC(=O)c1c(-c2ccccc2)csc1NC(=O)c1ccco1 | 4.44e-07M | u | 3.41e-07M | u | 31.6µM | n
Clc1cccc(-c2nnc3sc(-c4ccc5c(c4)OCO5)nn23)c1 | 1.1e-08M | u | u | n | n | n
COc1cccc(-c2nnc(NC(=O)c3ccc(S(=O)(=O)N4CCOCC4)cc3)o2)c1 | n | n | n | n | n | n
COc1cc2c(cc1OC)-c1nncn1C(C)(C)C2 | n | n | n | 13µM | n | n
CCCC(O)C(CC)CO (stereo not drawn) | x | n | x | n | n | n
CSc1nnc([C@@H](NC(=O)OC(C)(C)C)C(C)C)o1 | u | n | u | n | n | n
O=C(Nc1ccc(F)cc1F)c1cccnc1 | n | n | n | u | n | n
Cc1nn(-c2ccccc2)c2sc(C(=O)N3CCOCC3)cc12 | n | n | n | 3.98µM | n | n
CCOc1ccccc1NC(=O)CC1Nc2ccccc2NC1=O (stereo not drawn) | 2.67e-08M | n | 2.09e-08M | n | 31.6µM | n
COC(=O)[C@@]1(Cc2ccc(F)cc2)[C@H]2c3cc(C(=O)N4CCCC4)n(CCO)c3C[C@H]2CN1C(=O)c1ccccc1 | x | n | x | n | 25µM | n
COc1cc2c(cc1OC)C(C(=O)O)C(c1cc(Br)c(O)c(OC)c1)N(C)C2=O (stereo not drawn) | n | n | n | n | n | n
OCCN1CCN(c2ncnc3c2sc2nc(N4CCOCC4)c4c(c23)CCC4)CC1 | n | n | n | n | u | n
CC(=O)Nc1ccc(NC(=O)Cn2cc3c(n2)CCCC3)cc1 | n | n | n | u | n | n
Cc1cc(N(CN2CCCC2=O)C(=O)c2ccc(F)cc2)no1 | n | n | n | n | n | n
COC(=O)/C=c1\sc2n(c1=O)C(C)=CC(C)(C)N=2 | n | n | n | n | n | n
CN(C)c1ccc(-c2nn3c(-c4ccc(Cl)cc4Cl)nnc3s2)cc1 | 1.8e-07M | n | 1.5e-07M | n | n | n
Cc1noc(/C=C/N(C)C)c1S(=O)(=O)N1CCCC(C(=O)NCc2ccccc2Cl)C1 (stereo not drawn) | n | n | n | n | n | n
Cc1cc(NC(=O)Cc2ccccc2)no1 | n | n | n | n | n | n
COc1ccc(CN(C(=O)c2ccco2)C2CC(C)N(C)CC2C)cc1 (stereo not drawn) | n | n | n | n | n | n
O=C(O)CNC(=O)c1ccccc1O | n | n[11.4 µM] | n | n[7.6 µM] | 3.16µM | n[11.5 µM]
COc1nc2cc(C)ccc2cc1-c1noc(-c2cccnc2)n1 | u | n | n | u | n | n
SMILES | A350 fluor | HADH2 inh | 4-MU autofl | CRE-bla Fsk | HSD17B inhib | AID923
COC(=O)Cc1c(C)c2ccc(OCC(C)=O)c(C)c2oc1=O | 4e-08M | 25µM | 3.6e-08M | n | 25µM | n
CCn1c(=O)cc(SCC(=O)N2CCC(C)CC2)c2ccccc21 | n | n | n | n | n | n
Cc1sc2ncnc(OCC(=O)NCc3cccs3)c2c1C | 1.01e-08M | n | u | n | n | n
FC(F)(F)c1ccccc1-c1ccc2ncnc(NCc3cccs3)c2c1 | n | n | n | n | n | n
CCOC(=O)N1CCN(c2ncnc3nc[nH]c23)CC1 | x | n | x | n | n | n
CCOC(=O)c1c(NC(=O)c2ccoc2C)sc2c1CCC2 | 5.69e-07M | 31.6µM | 5.15e-07M | u | 31.6µM | n
COC(=O)c1ccc(Cn2cnc3c(sc4nc(N5CCOCC5)c5c(c43)CCCC5)c2=O)o1 | 2.6e-08M | x | 2.7e-08M | x | x | x
COC(=O)c1ccc(CSc2ncnc3c2sc2nc(N4CCOCC4)c4c(c23)CCCC4)o1 | 4.8e-08M | x | 4.2e-08M | x | x | x
Cc1ccccc1N1C(=O)c2sc3nc4c(c(=O)n3c2C1=O)CCC4 | x | 25.1µM | x | n | n | n
O=C1CCCC(O)=C1C(C#Cc1ccccc1)C1=C(O)CCCC1=O | n | 13µM | n | n | u | n
